Consider five compounds from PubChem BioAssay.

For test [1], the target named is Albumin (Bos taurus) (UniProt P02769). In words: compounds binding labelled BSA control protein – biochemical, small-molecule microarray, Alexa647 label, 635/667 nm fluorescence, artefact control for SMM control protein annotation, profiling panel (AID 1118).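 Note: score merges 667 nm emission intensity and signal-to-noise per printed compound spot.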 The settings on record: BSA-A647 binding, fluorescence 635 nm, higher = more signal.
The nature of test [2]: probe aXIP binding to arrayed compounds – biochemical, NeuroSMM set, 635/667 nm fluorescence, primary screen (AID 1119).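 Note: probe is the protein aXip251-270 applied at 1 µg/mL to compound-printed slides; binding of probe to printed compounds measured as 667 nm fluorescence plus signal to noise.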 The conditions noted are these: small-molecule microarray, higher = more signal, called active from +8 up or from −8 down.
Test [3] in a line: probe aNOTCH3 binding on compound microarray – biochemical, small-molecule microarray, 635/667 nm fluorescence, primary screen (AID 1120).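 Note: probe is a biotin-tagged antibody raised against NOTCH3 rather than NOTCH3 protein; score merges spot fluorescence near 667 nm with spot signal to noise.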 The settings on record: higher = more signal.
Test [4] in a line: probe aNOTCH2 binding on compound microarray – biochemical, small-molecule microarray, 635/667 nm fluorescence, primary screen (AID 1121).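 Note: score merges feature fluorescence read at 667 nm with its signal to noise.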 The settings on record: higher = more signal.
Test [5] addresses Carbonic anhydrase 2 (Homo sapiens) (UniProt P00918). In words: compounds binding carbonic anhydrase 2 – biochemical, small-molecule microarray, Alexa647-labelled CAII, profiling panel (AID 1122). The conditions noted are these: CAII-A647 binding fluorescence, higher = more signal.
The nature of test [6]: COS7 lysate on small-molecule microarray, probe aHis, 635 nm (AID 1123).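 Note: z-score combines 667nm fluorescence intensity with signal-to-noise per printed compound spot.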 The settings on record: COS7 cell lysate, fluorescence, higher = more signal.
Test [7] is described as follows: probe aLAP1 signal on lysate-treated microarray – cell lysate, small-molecule microarray, COS7 lysate, primary screen (AID 1124).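 Note: lysate comes from COS7 cells expressing LAP1 and is applied at 0.3 µg/mL; score merges spot fluorescence near 667 nm with signal-to-noise over triplicate slides.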 The settings on record: probe aLAP1, fluorescence, higher = more signal.
Test [8] deals with Sam68 (KHDRBS1). In words: compounds binding KHDRBS1 protein – biochemical, small-molecule microarray, 635 nm fluorescence, primary screen (AID 1125).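 Note: score merges 667 nm channel intensity with signal to noise over triplicate slides.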 The conditions noted are these: higher = more signal.
Test [9] relates to Chordin-like protein 2 (CHRDL2). In words: compounds binding chordin-like 2 – biochemical, small-molecule microarray, 635 nm fluorescence, primary screen (AID 1126).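 Note: printed compound slides probed with Chrdl2 protein at 4 µg/mL for 1 h at 4 C; score merges 667 nm emission intensity with signal to noise over three replicate slides.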 The conditions noted are these: fluorescence 635 nm, higher = more signal.
Test [10] has as its target Concanavalin-A (Canavalia ensiformis) (UniProt P02866). In words: compounds binding concanavalin A lectin – biochemical, small-molecule microarray, Alexa647 label, 635 nm, artefact control for SMM control protein annotation, primary screen (AID 1127).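 Note: z combines 667 nm emission intensity with signal-to-noise across three replicate slides.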 The settings on record: ConA-A647 binding fluorescence, higher = more signal.
A short description of test [11]: compounds binding Alexa647 anti-His antibody – biochemical, small-molecule microarray, 635 nm fluorescence, artefact control for SMM control protein annotation, primary screen (AID 1128).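 Note: score merges feature fluorescence with signal-to-noise for each printed compound spot.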 The settings on record: higher = more signal.
Test [12] deals with Human papillomavirus type 1a E7 protein (residues 1-88). The experiment in a line: HPV1a E7 small-molecule binders, primary screen, biochemical, small-molecule microarray, residues 1-88, 635 nm (AID 1129). The settings on record: small-molecule microarray binding, fluorescence 635 nm; higher = more signal.
Test [13] concerns the target Focal adhesion kinase 1 (Homo sapiens) (UniProt Q05397). In words: PTK2 protein binding on printed compound slides – biochemical, small-molecule microarray, 635/667 nm fluorescence, BSA, DTT, primary screen (AID 1130).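 Note: composite of spot emission at 667 nm and signal to noise over triplicate slides.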 The conditions noted are these: 635 nm fluorescence, higher = more signal.
In test [14] the test system is Fibrinogen (Alexa647-labelled). The experiment in a line: Alexa647-fibrinogen binding to printed small molecules – biochemical, small-molecule microarray, 635/667 nm fluorescence, artefact control for SMM control-protein annotation, profiling panel (AID 1131).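 Note: z-score merges 667 nm fluorescence with per-spot signal-to-noise over triplicate slides.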 The conditions noted are these: fibrinogen-A647 binding fluorescence, higher = more signal.
Test [15] addresses Follistatin (Homo sapiens) (UniProt P19883). In words: FST protein binding to printed compounds – biochemical, small-molecule microarray, 635/667 nm fluorescence, primary screen (AID 1132). The settings on record: 635 nm fluorescence, higher = more signal.
Test [16] has as its target Fibroblast growth factor 2 (Homo sapiens) (UniProt P09038). The experiment in a line: basic fibroblast growth factor binding to printed compounds – biochemical, small-molecule microarray, 635/667 nm fluorescence, primary screen (AID 1133). The settings on record: FGF2, fluorescence 635/667, higher = more signal.
Test [17] can be described thus: JC-1 mitochondrial potential readout, lung cancer cells – cell-based, A549, JC-1 fluorescence, basal, 24 h, 100 nL, profiling panel (AID 1138).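 Note: A549 lung adenocarcinoma cells under basal conditions with no added stimulus; test concentration not given here.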 The settings on record: higher = more signal.
In test [18] the test system is Lefty1. The experiment in a line: Lefty1 protein binding to printed compounds – biochemical, small-molecule microarray, 635/667 nm fluorescence, primary screen (AID 1139). The settings on record: fluorescence 635/667, higher = more signal.
Test [19] has as its system wheat germ agglutinin (Triticum aestivum), Alexa647-labelled. The experiment in a line: Alexa647-WGA lectin binding to printed small molecules – biochemical, small-molecule microarray, 635/667 nm fluorescence, artefact control for SMM control-protein annotation, profiling panel (AID 1140).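 Note: score merges 667 nm feature emission with signal to noise over triplicate slides.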 The conditions noted are these: WGA-A647 binding, 635 nm fluorescence, higher = more signal.

The target in test [20] is Luciferin 4-monooxygenase (Photinus pyralis) (UniProt P08659). The experiment in a line: inhibition of purified Photinus pyralis luciferase – biochemical, luminescence, purified enzyme, 2006 set, primary screen (AID 1141).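 Note: cell-free assay with purified firefly luciferase at 100 ng per well in PBS; test concentration not given here.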 The conditions noted are these: purified firefly luciferase, SteadyGlo luminescence, 30 min; higher = more signal, called active from +8 up or from −8 down.

Structures are written as SMILES. Calls of active or inactive are those of the source.

Luciferin 4-monooxygenase (Photinus pyralis), sequence (P08659 whole entry, looked up): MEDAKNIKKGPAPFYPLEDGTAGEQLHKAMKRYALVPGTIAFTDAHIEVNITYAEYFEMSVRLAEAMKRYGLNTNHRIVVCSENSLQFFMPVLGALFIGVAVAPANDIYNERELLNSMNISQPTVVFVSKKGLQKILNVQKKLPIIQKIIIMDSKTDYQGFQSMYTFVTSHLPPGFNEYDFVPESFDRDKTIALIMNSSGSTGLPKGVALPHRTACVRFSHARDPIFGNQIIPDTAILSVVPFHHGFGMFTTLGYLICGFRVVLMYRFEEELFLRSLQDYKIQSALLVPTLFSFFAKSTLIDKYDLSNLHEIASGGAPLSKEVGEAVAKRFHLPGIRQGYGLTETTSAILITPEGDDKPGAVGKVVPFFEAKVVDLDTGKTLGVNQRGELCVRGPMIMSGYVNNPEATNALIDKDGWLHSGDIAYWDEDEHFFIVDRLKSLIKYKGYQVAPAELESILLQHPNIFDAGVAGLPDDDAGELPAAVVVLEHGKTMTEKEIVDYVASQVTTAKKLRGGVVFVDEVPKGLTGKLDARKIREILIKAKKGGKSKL
Focal adhesion kinase 1 (Homo sapiens), sequence (Q05397 whole entry, looked up): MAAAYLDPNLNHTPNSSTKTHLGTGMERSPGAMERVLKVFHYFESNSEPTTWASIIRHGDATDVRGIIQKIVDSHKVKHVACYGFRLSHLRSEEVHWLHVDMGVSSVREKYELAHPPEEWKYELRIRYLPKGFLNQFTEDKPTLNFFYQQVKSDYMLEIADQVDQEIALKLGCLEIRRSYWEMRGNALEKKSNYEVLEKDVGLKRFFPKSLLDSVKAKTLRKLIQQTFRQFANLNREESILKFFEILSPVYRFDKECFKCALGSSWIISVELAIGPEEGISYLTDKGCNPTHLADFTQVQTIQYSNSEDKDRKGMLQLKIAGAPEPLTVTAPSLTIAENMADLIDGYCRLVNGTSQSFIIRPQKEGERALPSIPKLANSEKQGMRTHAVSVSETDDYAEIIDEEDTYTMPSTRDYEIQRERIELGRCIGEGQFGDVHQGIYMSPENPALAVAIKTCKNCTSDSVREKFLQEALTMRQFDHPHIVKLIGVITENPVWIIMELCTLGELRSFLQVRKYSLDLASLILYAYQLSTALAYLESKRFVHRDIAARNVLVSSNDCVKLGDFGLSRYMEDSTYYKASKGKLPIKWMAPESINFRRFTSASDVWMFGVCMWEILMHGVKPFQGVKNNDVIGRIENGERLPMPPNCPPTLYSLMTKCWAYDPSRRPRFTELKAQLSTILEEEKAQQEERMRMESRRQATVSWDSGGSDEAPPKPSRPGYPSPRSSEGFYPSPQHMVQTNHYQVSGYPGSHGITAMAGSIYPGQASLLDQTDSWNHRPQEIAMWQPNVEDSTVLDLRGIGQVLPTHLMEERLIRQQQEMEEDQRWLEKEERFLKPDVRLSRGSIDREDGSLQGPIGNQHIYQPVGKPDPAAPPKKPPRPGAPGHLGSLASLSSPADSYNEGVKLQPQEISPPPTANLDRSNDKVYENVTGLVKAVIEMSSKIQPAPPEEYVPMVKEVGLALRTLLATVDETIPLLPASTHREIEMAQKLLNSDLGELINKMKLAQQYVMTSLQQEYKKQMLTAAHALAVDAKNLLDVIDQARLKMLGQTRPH
Follistatin (Homo sapiens), sequence (P19883 whole entry, looked up): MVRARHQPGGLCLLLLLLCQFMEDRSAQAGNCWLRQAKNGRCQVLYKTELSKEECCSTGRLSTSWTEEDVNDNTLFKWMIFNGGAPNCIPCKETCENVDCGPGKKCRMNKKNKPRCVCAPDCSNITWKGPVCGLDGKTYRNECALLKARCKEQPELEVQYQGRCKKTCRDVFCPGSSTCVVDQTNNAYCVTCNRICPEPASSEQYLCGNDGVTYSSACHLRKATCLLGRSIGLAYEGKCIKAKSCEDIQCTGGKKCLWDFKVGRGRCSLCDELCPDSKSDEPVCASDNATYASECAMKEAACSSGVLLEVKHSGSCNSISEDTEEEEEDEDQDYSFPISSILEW
Concanavalin-A (Canavalia ensiformis), sequence (P02866 whole entry, looked up): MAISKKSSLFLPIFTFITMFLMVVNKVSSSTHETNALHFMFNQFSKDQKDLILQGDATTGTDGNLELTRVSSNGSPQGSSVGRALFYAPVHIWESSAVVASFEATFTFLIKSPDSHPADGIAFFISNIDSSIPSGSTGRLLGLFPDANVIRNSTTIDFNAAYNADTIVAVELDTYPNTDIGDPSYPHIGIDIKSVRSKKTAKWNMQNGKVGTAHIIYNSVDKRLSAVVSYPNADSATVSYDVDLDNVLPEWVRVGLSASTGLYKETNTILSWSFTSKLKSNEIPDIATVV
Fibroblast growth factor 2 (Homo sapiens), sequence (P09038 whole entry, looked up): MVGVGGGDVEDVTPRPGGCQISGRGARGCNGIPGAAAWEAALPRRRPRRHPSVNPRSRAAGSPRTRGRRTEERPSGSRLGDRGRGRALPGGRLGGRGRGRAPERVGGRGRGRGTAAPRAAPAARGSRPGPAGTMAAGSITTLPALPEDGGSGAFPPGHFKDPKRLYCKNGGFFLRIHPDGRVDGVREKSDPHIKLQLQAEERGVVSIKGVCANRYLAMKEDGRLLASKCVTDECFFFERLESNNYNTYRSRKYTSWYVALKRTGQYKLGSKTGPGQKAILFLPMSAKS
Albumin (Bos taurus), sequence (P02769 whole entry, looked up): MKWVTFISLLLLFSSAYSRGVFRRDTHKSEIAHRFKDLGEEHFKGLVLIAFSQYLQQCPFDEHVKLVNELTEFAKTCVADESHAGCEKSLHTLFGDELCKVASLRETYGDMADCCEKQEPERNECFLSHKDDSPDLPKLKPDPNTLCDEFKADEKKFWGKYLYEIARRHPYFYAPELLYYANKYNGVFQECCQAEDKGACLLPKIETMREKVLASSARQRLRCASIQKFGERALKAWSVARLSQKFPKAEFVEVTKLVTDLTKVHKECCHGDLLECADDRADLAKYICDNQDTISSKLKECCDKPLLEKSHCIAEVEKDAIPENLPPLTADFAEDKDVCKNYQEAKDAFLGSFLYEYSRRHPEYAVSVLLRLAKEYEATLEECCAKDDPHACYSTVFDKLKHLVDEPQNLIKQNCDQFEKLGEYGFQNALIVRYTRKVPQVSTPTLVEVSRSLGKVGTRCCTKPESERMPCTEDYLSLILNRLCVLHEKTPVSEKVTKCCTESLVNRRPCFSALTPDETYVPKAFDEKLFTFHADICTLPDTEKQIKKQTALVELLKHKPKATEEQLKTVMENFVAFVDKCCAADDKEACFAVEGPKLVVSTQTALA

Turning to `O=C1[C@H]2[C@H]3[C@H](O)[C@H](O)CC(=NO[C@@H]4O[C@H](CO)[C@@H](O)[C@H](O)[C@H]4O)[C@@H]3CC[C@H]2C(=O)N1C[C@@H]1CCCO1`, the composite z-score in test [1] is 0.587; in test [3] it was -0.243; in test [4], -0.131; in test [5], 0.212; in test [6] it was 0.146; in test [7], -0.136. In addition, the composite z-score in [8] was determined as 1.1; in test [9], 0.183; in test [10], 0.51; in test [11], 0.142; in test [12], 1.15; in test [13] it was 0.142. Moreover, the composite z-score in test [14] turned out to be 0.907; in test [15], 0.396; in test [16] it was 0.4; in [18], 0.649; in test [19] it was 0.326. For the same compound, the composite Z-score in [2] is -0.258 (inactive). Moreover, the z-score is -1.08 in test [17] and 0.954 (inactive) in [20].
Turning to `CC(C)=CCCC(C)=CCON=C1C[C@@H](O)[C@@H](O)[C@@H]2[C@@H]3C(=O)N(Cc4ccc5c(c4)OCO5)C(=O)[C@@H]3CC[C@@H]12`, the composite z-score in test [1] was 0.653; in test [3], 0.0827; in test [4], -0.0811; in test [5], 0.495; in [6], 1.29; in [7] it was 0.237. In addition, the composite z-score stood at 1.31 in test [8]; 1.19 in test [9]; 0.959 in test [10]; 1.05 in [11]; 1.14 in test [12]; 0.597 in [13]. Further, the composite z-score in test [14] worked out at 0.558; in test [15] it was 1.18; in test [16] it was 0.414; in test [18], 0.709; in test [19], 0.574. Besides, the composite Z-score in [2] was 0.74 (inactive). Further, the z-score in test [17] was -0.286; in test [20], 0.696 (inactive).
Take `CC(C)CON=C1C[C@@H](O)[C@@H](O)[C@@H]2[C@@H]3C(=O)N(c4ccc(F)cc4F)C(=O)[C@@H]3CC[C@@H]12`: the composite z-score was 0.238 in test [1]; -0.095 in test [3]; -0.0896 in test [4]; 0.0617 in test [5]; -0.146 in [6]; 0.135 in [7]. The composite z-score in test [8] was determined as 0.693; in test [9] it was 0.243; in test [10], 0.72; in [11] it was 0.663; in test [12] it was 0.105; in test [13], 0.156. Moreover, the composite z-score in test [14] is 0.699; in test [15], 0.585; in test [16], 0.508; in test [18] it was 0.617; in test [19] it was -0.0433. Besides, the composite Z-score in test [2] was -0.0578 (inactive). Further, the values for the z-score in test [17] and in test [20] were -0.99 and 0.831 (inactive), respectively.
As for `O=C1[C@H]2CCn3c(=O)n(Cc4cc5c(cc4Cl)OCO5)c(=O)n3[C@H]2[C@H](O)[C@@H]2O[C@H]12`, the composite z-score in test [1] is 0.662; in [3] it was -0.15; in [4], -0.14; in [5] it was 0.29; in test [6], 0.242; in test [7], -0.14. For the same compound, the composite z-score in [8] is -0.435; in test [9] it was 0.716; in test [10], -0.0737; in test [11], 0.85; in test [12], -0.542; in test [13], -0.255. Moreover, the composite z-score in test [14] was found to be 0.855; in [15] it was 0.596; in test [16], 0.299; in test [18], 0.298; in [19], 0.176. Moreover, in [2], the composite Z-score was -0.0662 (inactive). Moreover, the values for the z-score in test [17] and in [20] were -0.512 and -1.44 (inactive), respectively.
For `CC(C)=NOC[C@@H](O)[C@H]1O[C@@H]2OC(C)(C)O[C@@H]2[C@H]1O`, the composite z-score in [1] was 0.255; in test [3], -0.349; in test [4] it was -0.273; in test [5] it was -0.0402; in [6], 1.85; in [7], 0.116. The composite z-score in test [8] is 0.968; in test [9], 0.537; in [10] it was 0.929; in [11] it was -0.0333; in [12], 0.491; in test [13], 0.17. Moreover, the composite z-score in [14] is 0.0104; in test [15] it was 0.464; in [16], 0.57; in test [18] it was 0.507; in [19], 0.0212. The composite Z-score in test [2] was 0.559 (inactive). In addition, the z-score in test [17] is 0.225; in [20] it was -0.394 (inactive).
